Measurements: PubChem BioAssay (NCATS)
Where “and” joins values, the source holds several entries; their conditions need not be identical. Identical values can stand only once. Inconclusive results are not listed. Calls of active or inactive are those of the source. Unless noted, calls follow the shape of the dose curve; as a rule, active = well fitted curve in the direction sought with a large enough effect; inconclusive = small, poorly fitted or top-dose-only effect, or another doubt; inactive = no such curve, though single readings can be large; an effect the other way counts as inactive or inconclusive.

Assays:
[1] = molecular target: Thioredoxin reductase 1, cytoplasmic (Rattus norvegicus) (UniProt O89049); experiment: qHTS Assay for Inhibitors of Mammalian Selenoprotein Thioredoxin Reductase 1 (TrxR1) (AID 488773); conditions: Potency: inhibition;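 also: drop in NADPH fluorescence over an 8 min run after selenite addition; series mostly up to about 57 µM; % is scaled to controls: 0 for no effect and ±100 for the full control effect; nearly all actives have a fitted effect of over 40% in size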
How it was run: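 Steps: enzyme (90 nM) plus NADPH (400 uM final), 5 min at ~22 deg C; compound added, 15 min; selenite (400 uM final) added; fluorescence followed for 8 min. Concentration-response curves derived from the normalized delta values.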

[2] = molecular target: Flap endonuclease 1 (Homo sapiens) (UniProt P39748); experiment: qHTS Validation Assay for the Inhibitors of Human Flap endonuclease 1 (FEN1) (AID 488816); also: % is scaled to controls: 0 for no effect and ±100 for the full control effect
How it was run: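 Human FEN1 (10 nM) preincubated 15 min at room temperature with compounds, then flap DNA substrate added at 50 nM final. Fluorescence read at 0 and 15 min; concentration-response fitted with four-parameter Hill equation.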

[3] = molecular target: Chromobox protein homolog 1 (Homo sapiens) (UniProt P83916); experiment: qHTS Validation Assay for Inhibitors of HP1-beta Chromodomain Interactions with Methylated Histone Tails (AID 488953); also: nearly all actives have a fitted effect of over 50% in size; also: potency is read from the fitted curve at half-maximal effect
How it was run: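 HP1-beta (50 nM) was preincubated 30 min at room temperature with biotinylated H3(1-18)K9me3 peptide (50 nM) in PBS pH 7.4, 0.01% Tween-20, then with compounds 30 min. AlphaScreen signal was read after streptavidin donor/nickel chelate acceptor beads (10 ug/mL final).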

[4] = molecular target: Methanococcus maripaludis chaperonin (MmCpn) (UniProt Q6LX38); experiment: High-Throughput Screening for Modulators of Cytosolic Chaperonin Activity: MmCpn Primary Screen (AID 488978); also: 0% is about no effect
How it was run: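 HTRF readout (320 nm excitation, 590/665 nm emission) of ADP generated by 50 nM MmCpn hydrolysing 30 uM ATP during 10 min at 37C; compound preincubated 5 min RT.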

[5] = molecular target: Transient receptor potential cation channel subfamily V member 1 (Homo sapiens) (UniProt Q8NER1); experiment: HTS Assay for Compounds that Act as Enhancers of the Vanilloid Receptor 1 (AID 488979); also: 0% is about no effect
How it was run: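 TRPV1 cells loaded with Fluo-8 calcium dye; compound added and Ca2+ signal (ex 480/em 520 nm) followed 3 min, then capsaicin at EC20 added and read 2 more min to detect enhancement.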

[6] = molecular target: Thyrotropin receptor (Homo sapiens) (UniProt P16473); experiment: qHTS Assay for Antagonists of the Thyroid Stimulating Hormone Receptor (AID 488980); also: series mostly up to about 58 µM; 0% is about no effect
How it was run: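 Inhibition of TSH-stimulated cAMP accumulation was quantified by homogeneous time-resolved FRET in TSHR-transfected HEK293 cells. Agonist: TSH, 4 nM final (EC80).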

[7] = molecular target: D(1A) dopamine receptor (Homo sapiens) (UniProt P21728); experiment: HTS Assay for Allosteric Agonists of the Human D1 Dopamine Receptor: Primary Screen for Agonists (AID 488981); also: 0% is about no effect
How it was run: (§1)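 Tetracycline-induced HEK293 Trex D1 cells with forced coupling to calcium, loaded with no-wash calcium dye; kinetic fluorescence read 180 s after compound addition for agonism, then a further 180 s after an EC20 dopamine challenge for potentiation.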

[8] = molecular target: D(1A) dopamine receptor (Homo sapiens) (UniProt P21728); experiment: HTS Assay for Allosteric Agonists of the Human D1 Dopamine Receptor: Primary Screen for Antagonists (AID 488983);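 also: calcium flux response to an EC80 dopamine challenge measured with no-wash dye; % is scaled to controls: 0 for no effect and ±100 for the full control effect; nearly all actives have a fitted effect of over 65% in size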
How it was run: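 Tetracycline-induced HEK293 T-REx cells expressing force-coupled D1 were plated overnight at 30 C, dye-loaded for calcium, and read kinetically. Compounds were pinned in, then an EC80 dopamine challenge followed after 180 s to reveal antagonism.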

[9] = Validation screen for small molecules that induce genotoxicity in human embryonic kidney (HEK293T) cells expressing luciferase-tagged ELG1 (AID 493106); also: 0% is about no effect
How it was run: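 HEK293T cells expressing luciferase-tagged ELG1 were exposed to compound or DMSO vehicle for 16 hr at 37 °C, 5% CO2. Genotoxic stress raises ELG1 levels, so increased luciferase signal after ONE-Glo addition and 30 min at room temperature marks hits.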

[10] = molecular target: Thyrotropin-releasing hormone receptor (Homo sapiens) (UniProt P34981); experiment: qHTS for Small Molecule Agonists and Allosteric Enhancers of Human TRH Receptor: Validation Screen for Agonists (AID 493127;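 active = calcium activation more than 3 SD above the typical response in the agonist read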;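 also: intracellular calcium rise by fluo-8 fluorescence before TRH EC20 addition; 0% is about no effect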); conditions: TRH receptor agonist cell assay; at 2 µM; stronger effect = higher value
How it was run: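 TRHR-expressing cells were plated overnight in serum-containing medium, then loaded with fluo-8 calcium dye at room temperature for 30 min–1.5 h. After a 10 s baseline, compound was pin-transferred and calcium fluorescence (ex 480/em 530) read kinetically for agonist response.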

[11] = Nrf2 qHTS screen for inhibitors: Validation (AID 493153; active = well fitted inhibition curve with a large enough effect in the main read-out, with a control signal flat, not every such curve was filed as active); conditions: viability change: measured here: cytotoxicity max response
How it was run: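 A549 cells carrying an ARE-driven firefly luciferase reporter, in 5% FBS OPTI-MEM, were treated with compounds in concentration-response for 18-24 h at 37°C. Viability was read by CellTiter-Fluor fluorescence, then Nrf2 activity by luciferase luminescence.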

[12] = qHTS for Inhibitors of Cell Surface uPA Generation: Validation Assay (AID 493164);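 also: RAW 264.7 macrophage cells exposed to compound for 18 h; 0% is about no effect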
How it was run: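 RAW 264.7, 4000 cells/well, o/n plating; cpd 7-pt 1:5 dilution 2.45 nM–38.3 uM final; 18 h, 37 C/5% CO2; ATP-Lite, 5 s luminescence exposure.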

[13] = molecular target: Galactokinase (Homo sapiens) (UniProt P51570); experiment: qHTS Validation Assay for Inhibitors of Human Galactokinase (GALK) (AID 493189); also: 0% is about no effect
How it was run: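 Enzyme activity is inferred from ATP consumption: human GALK phosphorylates galactose (100 uM) using 35 uM ATP for 1 h at room temperature, and luciferase-based Kinase-Glo Plus reports unconsumed ATP.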

[14] = Validation screen for small molecules that induce DNA re-replication in SW480 colon adenocarcinoma cells (AID 504364); also: 0% is about no effect
How it was run: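 SW480 cells seeded at 250 per well were exposed to compound or DMSO for 48 hr at 37 C, 5% CO2, then stained with Hoechst for 40 min. DNA content per nucleus was imaged (405 nm ex, 500-530 nm em).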

[15] = molecular target: Peptidyl-prolyl cis-trans isomerase NIMA-interacting 1 (Homo sapiens) (UniProt Q13526); experiment: qHTS Validation Assay to Find Inhibitors of Pin1 (AID 504536; active = well fitted inhibition curve with a large enough effect in the polarisation, with a control signal flat, not every such curve was filed as active; the % refers to the polarisation;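 also: 0% = full Pin1 enzyme wells and -100% = no-enzyme wells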)
How it was run: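 Fluorescence polarization competition: compounds (titration) displace HiFluor-488-labeled Pin1-1b peptide from Pin1 (0.3 uM final) in pH 7.5 HEPES buffer with DTT, 10 min at room temperature; %Activity normalized to no-enzyme wells, curves fitted.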

[16] = molecular target: M-phase phosphoprotein 8 (Homo sapiens) (UniProt Q99549); experiment: qHTS Validation Assay for Inhibitors for MPP8 Chromodomain Interactions with Methylated Histone Tails (AID 488949); also: nearly all actives have a fitted effect of over 55% in size; also: potency is read from the fitted curve at half-maximal effect
How it was run: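 Chemiluminescent proximity assay: histidine-tag capture via nickel acceptor beads, biotin peptide via streptavidin donor beads. Protein and peptide each at 50 nM, pH 7.4, with 30 min incubations at room temperature for complex formation, compound exposure and bead binding.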

[17] = molecular target: D(1A) dopamine receptor (Homo sapiens) (UniProt P21728); experiment: HTS Assay for Allosteric Agonists of the Human D1 Dopamine Receptor: Primary Screen for Potentiators (AID 488982); also: 0% is about no effect
How it was run: as §1

[18] = molecular target: ATPase family AAA domain-containing protein 5 (Homo sapiens) (UniProt Q96QE3); experiment: Validation screen for small molecules that inhibit ELG1-dependent DNA repair in human embryonic kidney (HEK293T) cells expressing luciferase-tagged ELG1 (AID 493107);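 also: cells co-treated with the DNA-damaging agent 5-fluorouridine alongside compound; series mostly up to about 46 µM; % is scaled to controls: 0 for no effect and ±100 for the full control effect; inhibitors lower the ELG1-luciferase luminescence signal; nearly all actives have a fitted effect of over 70% in size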
How it was run: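 HEK293T cells expressing luciferase-tagged ELG1 were co-treated with 5-fluorouridine and compound or DMSO for 16 hr at 37 °C, 5% CO2. Luciferase activity was then read with ONE-Glo after 30 min at room temperature; suppressed signal indicates blocked ELG1 function.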

[19] = molecular target: ATP-dependent 6-phosphofructokinase (Trypanosoma brucei brucei) (UniProt O15648); experiment: qHTS Assay to Find Inhibitors of T. brucei phosphofructokinase: hit validation (AID 492961); also: series mostly up to about 51 µM; % is scaled to controls: 0 for no effect and ±100 for the full control effect
How it was run: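 Luminescence from ADP-Glo reports ADP generated as T. brucei PFK (1.25 nM) phosphorylates 0.5 mM fructose-6-phosphate using 0.1 mM ATP. Reactions ran 45 min at room temperature, pH 8.0.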

Sequence of Thyrotropin receptor (Homo sapiens) (P16473 whole entry, looked up): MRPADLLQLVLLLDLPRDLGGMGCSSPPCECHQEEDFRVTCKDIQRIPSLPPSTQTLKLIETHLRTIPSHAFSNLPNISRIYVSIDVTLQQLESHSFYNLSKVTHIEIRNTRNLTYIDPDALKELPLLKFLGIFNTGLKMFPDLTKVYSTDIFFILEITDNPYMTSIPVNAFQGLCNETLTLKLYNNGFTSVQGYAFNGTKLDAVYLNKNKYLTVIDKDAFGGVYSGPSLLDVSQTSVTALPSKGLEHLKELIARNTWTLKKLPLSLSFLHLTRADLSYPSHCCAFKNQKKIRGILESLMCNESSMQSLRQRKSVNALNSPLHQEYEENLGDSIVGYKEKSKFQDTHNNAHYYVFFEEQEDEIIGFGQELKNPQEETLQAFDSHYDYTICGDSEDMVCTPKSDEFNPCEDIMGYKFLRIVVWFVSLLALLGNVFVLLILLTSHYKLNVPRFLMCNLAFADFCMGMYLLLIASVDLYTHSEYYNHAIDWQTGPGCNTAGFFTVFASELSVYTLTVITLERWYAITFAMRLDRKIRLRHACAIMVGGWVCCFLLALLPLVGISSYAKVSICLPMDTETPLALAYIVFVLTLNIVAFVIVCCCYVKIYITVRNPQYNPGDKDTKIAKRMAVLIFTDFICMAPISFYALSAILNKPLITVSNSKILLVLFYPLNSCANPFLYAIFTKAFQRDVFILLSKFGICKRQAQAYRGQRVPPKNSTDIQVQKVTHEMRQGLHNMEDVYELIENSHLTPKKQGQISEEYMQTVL
Sequence of M-phase phosphoprotein 8 (Homo sapiens) (Q99549 whole entry, looked up): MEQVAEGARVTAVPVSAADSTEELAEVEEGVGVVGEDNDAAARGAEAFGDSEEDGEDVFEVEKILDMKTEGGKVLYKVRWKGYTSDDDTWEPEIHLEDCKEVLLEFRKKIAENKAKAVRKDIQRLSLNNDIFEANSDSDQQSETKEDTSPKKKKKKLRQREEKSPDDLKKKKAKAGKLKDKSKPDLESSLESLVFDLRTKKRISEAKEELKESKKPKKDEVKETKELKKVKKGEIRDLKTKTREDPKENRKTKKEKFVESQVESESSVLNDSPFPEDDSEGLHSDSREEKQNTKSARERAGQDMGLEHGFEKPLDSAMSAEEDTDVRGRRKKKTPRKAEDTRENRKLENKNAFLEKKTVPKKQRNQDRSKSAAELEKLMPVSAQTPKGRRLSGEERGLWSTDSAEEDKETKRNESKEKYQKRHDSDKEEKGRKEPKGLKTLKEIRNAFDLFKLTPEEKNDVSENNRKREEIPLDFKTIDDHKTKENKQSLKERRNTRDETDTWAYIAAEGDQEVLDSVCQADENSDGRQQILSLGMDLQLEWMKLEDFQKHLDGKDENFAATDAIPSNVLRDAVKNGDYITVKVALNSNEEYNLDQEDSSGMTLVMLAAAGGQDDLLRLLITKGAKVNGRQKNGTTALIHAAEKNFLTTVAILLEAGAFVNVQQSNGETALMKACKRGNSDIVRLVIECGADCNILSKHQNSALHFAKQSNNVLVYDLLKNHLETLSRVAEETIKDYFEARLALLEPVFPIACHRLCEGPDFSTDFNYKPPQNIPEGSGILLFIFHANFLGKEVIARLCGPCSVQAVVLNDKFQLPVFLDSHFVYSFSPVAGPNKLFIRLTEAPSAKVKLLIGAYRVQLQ
Sequence of Transient receptor potential cation channel subfamily V member 1 (Homo sapiens) (Q8NER1 whole entry, looked up): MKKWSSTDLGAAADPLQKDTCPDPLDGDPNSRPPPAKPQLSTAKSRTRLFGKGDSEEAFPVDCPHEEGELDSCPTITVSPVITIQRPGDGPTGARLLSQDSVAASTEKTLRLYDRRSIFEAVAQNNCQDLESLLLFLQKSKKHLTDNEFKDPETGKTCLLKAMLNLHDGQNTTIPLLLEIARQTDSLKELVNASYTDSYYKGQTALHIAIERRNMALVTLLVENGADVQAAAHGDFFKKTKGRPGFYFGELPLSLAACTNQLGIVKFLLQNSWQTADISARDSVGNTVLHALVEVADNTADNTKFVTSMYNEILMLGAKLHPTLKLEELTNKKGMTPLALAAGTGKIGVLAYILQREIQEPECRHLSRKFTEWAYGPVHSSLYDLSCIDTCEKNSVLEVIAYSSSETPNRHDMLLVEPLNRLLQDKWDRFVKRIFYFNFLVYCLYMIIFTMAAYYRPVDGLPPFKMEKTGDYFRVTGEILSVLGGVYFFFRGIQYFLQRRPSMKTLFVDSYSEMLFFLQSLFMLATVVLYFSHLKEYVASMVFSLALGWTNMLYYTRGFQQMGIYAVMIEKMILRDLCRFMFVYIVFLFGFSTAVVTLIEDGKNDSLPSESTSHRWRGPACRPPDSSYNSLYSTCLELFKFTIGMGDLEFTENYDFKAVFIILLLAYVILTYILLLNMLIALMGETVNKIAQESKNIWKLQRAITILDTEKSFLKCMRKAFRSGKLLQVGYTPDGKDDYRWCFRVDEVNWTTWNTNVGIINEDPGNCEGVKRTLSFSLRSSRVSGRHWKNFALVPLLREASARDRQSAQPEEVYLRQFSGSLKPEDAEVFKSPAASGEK
Sequence of Flap endonuclease 1 (Homo sapiens) (P39748 whole entry, looked up): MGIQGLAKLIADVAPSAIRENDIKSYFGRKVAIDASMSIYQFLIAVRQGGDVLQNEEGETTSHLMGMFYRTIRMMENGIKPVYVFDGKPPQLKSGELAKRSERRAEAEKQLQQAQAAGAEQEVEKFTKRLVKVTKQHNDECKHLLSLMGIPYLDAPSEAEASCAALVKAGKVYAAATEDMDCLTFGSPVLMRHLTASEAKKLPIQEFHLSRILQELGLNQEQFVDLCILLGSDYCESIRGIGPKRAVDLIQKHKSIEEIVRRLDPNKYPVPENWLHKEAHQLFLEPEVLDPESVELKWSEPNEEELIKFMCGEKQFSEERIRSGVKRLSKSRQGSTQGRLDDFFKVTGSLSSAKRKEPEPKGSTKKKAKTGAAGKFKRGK
Sequence of Galactokinase (Homo sapiens) (P51570 whole entry, looked up): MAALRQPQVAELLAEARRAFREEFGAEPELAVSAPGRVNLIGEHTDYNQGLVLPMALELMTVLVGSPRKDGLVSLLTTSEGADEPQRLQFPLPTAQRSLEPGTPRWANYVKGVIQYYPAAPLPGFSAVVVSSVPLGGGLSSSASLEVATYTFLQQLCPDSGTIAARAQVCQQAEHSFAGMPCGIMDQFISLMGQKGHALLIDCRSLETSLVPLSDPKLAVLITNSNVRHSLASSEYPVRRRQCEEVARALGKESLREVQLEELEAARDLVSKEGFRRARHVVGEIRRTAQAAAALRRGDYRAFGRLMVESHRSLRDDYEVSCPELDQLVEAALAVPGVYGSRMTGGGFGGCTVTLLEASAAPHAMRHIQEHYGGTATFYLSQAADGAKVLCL
Sequence of ATPase family AAA domain-containing protein 5 (Homo sapiens) (Q96QE3 whole entry, looked up, the tested form may be a part): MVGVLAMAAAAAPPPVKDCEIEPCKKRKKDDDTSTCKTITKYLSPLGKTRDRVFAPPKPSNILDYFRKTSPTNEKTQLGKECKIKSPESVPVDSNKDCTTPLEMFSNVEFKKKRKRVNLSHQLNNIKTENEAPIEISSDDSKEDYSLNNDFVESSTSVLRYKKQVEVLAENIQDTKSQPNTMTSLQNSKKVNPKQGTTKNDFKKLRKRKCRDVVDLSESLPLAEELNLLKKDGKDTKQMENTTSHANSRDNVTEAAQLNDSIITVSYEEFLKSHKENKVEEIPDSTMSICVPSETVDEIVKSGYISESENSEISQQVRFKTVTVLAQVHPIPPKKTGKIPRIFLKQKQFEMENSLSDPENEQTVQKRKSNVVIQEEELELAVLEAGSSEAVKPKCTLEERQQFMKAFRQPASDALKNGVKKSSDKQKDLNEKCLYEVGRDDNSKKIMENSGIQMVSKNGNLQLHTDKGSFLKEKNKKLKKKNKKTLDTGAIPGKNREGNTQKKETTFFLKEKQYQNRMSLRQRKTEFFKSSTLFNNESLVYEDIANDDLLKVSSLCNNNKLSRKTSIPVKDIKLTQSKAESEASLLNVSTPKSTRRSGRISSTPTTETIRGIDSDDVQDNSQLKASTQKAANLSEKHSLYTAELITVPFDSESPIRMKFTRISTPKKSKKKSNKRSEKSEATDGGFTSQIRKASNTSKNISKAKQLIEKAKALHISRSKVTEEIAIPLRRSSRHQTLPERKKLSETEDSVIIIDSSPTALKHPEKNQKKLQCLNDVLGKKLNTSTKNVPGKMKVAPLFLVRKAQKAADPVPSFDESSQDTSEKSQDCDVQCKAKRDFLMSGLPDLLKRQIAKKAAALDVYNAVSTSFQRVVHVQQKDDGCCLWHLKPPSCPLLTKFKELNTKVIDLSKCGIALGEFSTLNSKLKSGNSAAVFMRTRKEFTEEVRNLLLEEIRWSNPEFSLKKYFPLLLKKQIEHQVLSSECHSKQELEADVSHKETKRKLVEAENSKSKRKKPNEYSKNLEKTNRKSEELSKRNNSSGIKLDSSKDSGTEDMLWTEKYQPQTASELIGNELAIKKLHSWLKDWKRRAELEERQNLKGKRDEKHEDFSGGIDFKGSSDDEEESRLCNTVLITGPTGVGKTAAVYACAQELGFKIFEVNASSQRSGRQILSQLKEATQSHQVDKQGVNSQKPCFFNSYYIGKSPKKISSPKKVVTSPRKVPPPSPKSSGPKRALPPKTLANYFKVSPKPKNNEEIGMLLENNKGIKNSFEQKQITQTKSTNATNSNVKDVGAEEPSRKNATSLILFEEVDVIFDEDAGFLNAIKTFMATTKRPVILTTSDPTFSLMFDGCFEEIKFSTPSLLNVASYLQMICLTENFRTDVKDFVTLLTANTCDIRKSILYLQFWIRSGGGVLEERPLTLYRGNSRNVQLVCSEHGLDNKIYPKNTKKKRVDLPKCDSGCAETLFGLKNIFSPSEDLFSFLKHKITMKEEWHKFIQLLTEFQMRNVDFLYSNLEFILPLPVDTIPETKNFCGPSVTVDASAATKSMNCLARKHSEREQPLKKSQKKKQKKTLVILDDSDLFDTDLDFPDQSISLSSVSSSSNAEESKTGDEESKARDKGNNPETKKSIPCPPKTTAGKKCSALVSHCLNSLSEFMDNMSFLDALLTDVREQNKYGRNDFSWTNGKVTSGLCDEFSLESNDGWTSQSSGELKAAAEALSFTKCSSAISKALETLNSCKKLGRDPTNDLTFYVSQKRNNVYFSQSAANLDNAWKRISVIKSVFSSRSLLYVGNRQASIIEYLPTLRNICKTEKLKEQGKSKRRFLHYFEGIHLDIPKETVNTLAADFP

O=C1CCCN1CC#CCN1CCCC1
3.92%: viability change [11]
inactive: Potency [1] | Potency [2] | Potency [3] | outcome [4] | outcome [5] | outcome [6] | Potency [7] | Potency [8] | outcome [9] | activation [10] 3.06% | outcome [11] | outcome [12] | outcome [13] | outcome [14] | outcome [15]

O=C(O)Cc1cnc[nH]1
inactive: Potency [1] | Potency [2] | Potency [16] | outcome [4] | outcome [5] | outcome [6] | Potency [7] | outcome [17] | Potency [8] | outcome [9] | Potency [18] | activation [10] 0.875% | outcome [11] | outcome [12] | outcome [13] | outcome [14] | outcome [15]
-0.284%: viability change [11]

c1ccc2sc(C3(N4CCCCC4)CCCCC3)cc2c1
-6.89%: viability change [11]
inactive: Potency [1] | Potency [2] | Potency [16] | Potency [3] | outcome [4] | outcome [5] | outcome [6] | Potency [7] | outcome [17] | outcome [9] | activation [10] -13.1% | outcome [11] | outcome [12] | outcome [13] | outcome [14] | outcome [15]

O=C(O)[C@@H]1CCN1
inactive: Potency [1] | Potency [2] | Potency [3] | outcome [4] | outcome [5] | outcome [6] | Potency [7] | outcome [17] | Potency [8] | outcome [9] | activation [10] 0.75% | outcome [11] | outcome [12] | outcome [13] | outcome [14] | outcome [15]
8.8%: viability change [11]

NCc1cc(=O)[nH]o1
4.87%: viability change [11]
inactive: Potency [1] | Potency [2] | Potency [3] | outcome [4] | outcome [5] | outcome [6] | Potency [7] | outcome [17] | Potency [8] | outcome [9] | Potency [18] | activation [10] -4.19% | outcome [11] | outcome [12] | outcome [13] | outcome [14] | outcome [15]

C=CCN1CC[C@]23CCCCC2[C@H]1Cc1ccc(O)cc13 (some centres undefined)
-5%: viability change [11]
inactive: Potency [1] | Potency [2] | Potency [3] | outcome [4] | outcome [5] | outcome [6] | Potency [7] | outcome [17] | Potency [8] | Potency [19] | outcome [9] | activation [10] 2% | outcome [11] | outcome [12] | outcome [13] | outcome [14] | outcome [15]

c1ccc(CCCN2CCN(CCOC(c3ccccc3)c3ccccc3)CC2)cc1
inactive: Potency [1] | Potency [2] | outcome [4] | outcome [5] | outcome [6] | Potency [7] | outcome [17] | outcome [9] | activation [10] 0.0625% | outcome [11] | outcome [12] | outcome [13] | outcome [15]
-4.56%: viability change [11]
active: Potency [16] 39.8 µM | Potency [3] 0.0084 µM

CC(=O)[C@H]1CCC2C3CC[C@H]4C[C@H](O)CC[C@]4(C)C3CC[C@@]21C (some centres undefined)
inactive: Potency [1] | Potency [2] | Potency [3] | outcome [4] | outcome [5] | outcome [6] | Potency [7] | outcome [17] | Potency [8] | outcome [9] | activation [10] -6% | outcome [11] | outcome [12] | outcome [13] | outcome [14]
-0.378%: viability change [11]

NC(CCP(=O)(O)O)C(=O)O (centres undefined)
inactive: Potency [1] | Potency [2] | Potency [3] | outcome [4] | outcome [5] | outcome [6] | Potency [7] | outcome [17] | Potency [8] | outcome [9] | Potency [18] | activation [10] -3% | outcome [11] | outcome [12] | outcome [13] | outcome [14] | outcome [15]
2.18%: viability change [11]

CC(=O)NCCc1c[nH]c2ccccc12
inactive: Potency [1] | Potency [2] | Potency [16] | outcome [4] | outcome [5] | outcome [6] | Potency [7] | outcome [17] | Potency [8] | outcome [9] | activation [10] 0.375% | outcome [11] | outcome [12] | outcome [13] | outcome [14] | outcome [15]
1%: viability change [11]

CCCN1CCO[C@@H]2c3cc(O)ccc3OC[C@H]21
-0.639% and -4.02%: viability change [11]
inactive: Potency [1] | Potency [2] | Potency [3] | outcome [4] | outcome [5] | outcome [6] | Potency [7] | outcome [17] | Potency [8] | outcome [9] | activation [10] 1.06% and 0% | outcome [11] | outcome [12] | outcome [13] | outcome [14] | outcome [15]

CC[C@@H](C(N)=O)N1CCCC1=O
0%: viability change [11]
inactive: Potency [1] | Potency [2] | Potency [16] | Potency [3] | outcome [4] | Potency [7] | outcome [17] | Potency [8] | outcome [9] | Potency [18] | outcome [11] | outcome [12] | outcome [15]

CN1C2CCC1CC(OC(=O)c1cc(Cl)cc(Cl)c1)C2 (centres undefined)
inactive: Potency [1] | Potency [2] | Potency [16] | Potency [3] | outcome [4] | outcome [5] | outcome [6] | outcome [17] | Potency [8] | outcome [9] | activation [10] 3.5% | outcome [11] | outcome [12] | outcome [13] | outcome [14] | outcome [15]
1.01%: viability change [11]

NC(CP(=O)(O)O)C(=O)O (centres undefined)
-2.21%: viability change [11]
inactive: Potency [1] | Potency [2] | Potency [3] | outcome [4] | outcome [5] | outcome [6] | Potency [7] | outcome [17] | Potency [8] | outcome [9] | Potency [18] | activation [10] -3.19% | outcome [11] | outcome [12] | outcome [13] | outcome [14] | outcome [15]

C[C@@H]1O[C@H](C[N+](C)(C)C)C[C@H]1O
-6.13%: viability change [11]
inactive: Potency [1] | Potency [2] | Potency [16] | Potency [3] | outcome [4] | outcome [5] | outcome [6] | Potency [7] | outcome [17] | Potency [8] | activation [10] 20.8% | outcome [11] | outcome [12] | outcome [13] | outcome [14] | outcome [15]
